We go through 16 compounds from PubChem BioAssay AID504715 (Sanford-Burnham Center for Chemical Genomics, 2011).

This is one part of the list. The source made the active and inactive calls.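 The calls were made as follows: active = compounds giving 40% or more inhibition at 20 µM in any one of the three replicates; inactive = the rest.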

For the experiment, the target named is Uracil-DNA glycosylase (Escherichia coli (strain K12)) (UniProt P12295). In words: E. coli UDG inhibitors, confirmation, counter-screen for APOBEC3G inhibitor project, biochemical, single concentration, fluorescence, FAM/TAMRA oligo (AID 504715).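 Also: plate controls were DMSO wells with UDG and oligo for no effect and DMSO wells lacking both for full effect; inhibitors lower the FAM signal released by uracil excision and alkaline cleavage.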 Conditions: UDG counterscreen, at 20 µM, active compounds read high. For orientation: The purpose of a counterscreen is to sort out artefacts and off-target activity.
Sequence of Uracil-DNA glycosylase (Escherichia coli (strain K12)) (P12295 whole entry, looked up): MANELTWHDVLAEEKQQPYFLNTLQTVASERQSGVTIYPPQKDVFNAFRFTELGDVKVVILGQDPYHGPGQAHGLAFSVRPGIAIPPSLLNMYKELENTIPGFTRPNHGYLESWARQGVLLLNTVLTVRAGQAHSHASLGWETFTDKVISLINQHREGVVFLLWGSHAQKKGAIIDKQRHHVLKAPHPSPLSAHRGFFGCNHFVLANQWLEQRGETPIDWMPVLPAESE
Regarding `CCOc1cc(C(=S)N2CCOCC2)ccc1O`, the inhibition was -2.88% (inactive).
Take `S=c1[nH]ccn1-c1ccc(Cl)cc1`: the inhibition was 2.81% (inactive).
The value for `CCc1c(C)[nH]c(=S)c(C#N)c1C` was -0.5% (inactive); that for `CC(C)(C)c1nnc(NC(=O)C2c3ccccc3Oc3ccccc32)s1` was -3.35% (inactive); that for `COc1ccccc1-n1c(-c2cc(-c3ccco3)[nH]n2)n[nH]c1=S` was -3.83% (inactive).
For the compound `O=C1CC(Sc2ncn[nH]2)C(=O)N1c1ccccc1` (stereo unspecified), the inhibition is -0.97% (inactive).
In the case of `Cc1cc(C)c2c(-c3ccc(F)cc3)c(C#N)c(=O)n(C)c2n1`, the inhibition is -3.68% (inactive).
Regarding `Fc1ccccc1/C=N/n1c(-c2cccnc2)n[nH]c1=S`, the inhibition was 0.6% (inactive).
For `CCOc1ccc(NC(=O)c2ccc(NC(=O)COC(=O)c3ccc(NC(=O)CC#N)cc3)cc2)cc1`, the inhibition is 2.3% (inactive).
Consider `CC1=C/C(=N\OS(=O)(=O)c2ccccc2)C=CC1=O`, for which the inhibition is 1.47% (inactive).
For the compound `Nc1ccccc1SC(C[N+](=O)[O-])c1ccccc1` (stereo unspecified), the inhibition was -4.66% (inactive).
Take `S=c1[nH]nc(-c2cc(-c3ccccc3)n[nH]2)n1/N=C/c1c2ccccc2cc2ccccc12`: the inhibition was 7.23% (inactive).
Then `Cc1ccc(S(=O)(=O)N(C)CC(=O)NCCc2c[nH]c3ccccc23)cc1`, with -2.52% (inactive); and `Cc1ccc(C(=O)c2c(NC(=O)c3ccccc3)sc(C)c2C)cc1`, with 2.57% (inactive).
Consider `Cc1noc(C)c1CSc1nc2cc(S(=O)(=O)N3CCOCC3)ccc2o1`, for which the inhibition was 1.21% (inactive).
Regarding `CC(=O)N(C1=C(Cl)C(=O)c2ccccc2C1=O)c1ccc(C(=O)O)cc1`, the inhibition was -2.05% (inactive).

Broadly, the inhibition is the change of the read-out against control, counted positive when it falls.
